Rows were chosen to be rich in hits. Some 1.3% of all compounds tested hit in one or more screens of this group.
MEX-5 binding: C. elegans MEX-5 TCR-2 RNA binding activity. AID 1832. MEX-5/FITC-TCR2 RNA binding, fluorescence polarization; hits give low values. 0.38% of 300,000 active. activity score (negative = inhibition of binding), % at 10 µM. Q9XUB2;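 active means inhibition past about -25% in most replicates, and total fluorescence under double the plate's negative control median, limit read from the data; inconclusive means replicates evenly split on the limit, or fluorescence at least double controls; inactive means too little inhibition in most replicates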;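 further: 0% = DMSO and -100% = 5 µM competing unlabeled TCR2 RNA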
BCLXL inh: Bcl-xL (human) inhibition; inhibition, % at 10.9 µM; Q07817; GST-Bcl-xL / FITC-Bim BH3 peptide fluorescence polarization; 0.7% of 320,000 active;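 active means inhibition above the mean of all tested compounds plus 3 SD, cutoff set per campaign, cut at about 30% in these data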;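 further: 0% = DMSO wells and 100% = unlabeled Bim-BH3 peptide competitor; inhibitors lower millipolarization by displacing the labeled peptide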
Target sequence (Q07817 whole entry, looked up): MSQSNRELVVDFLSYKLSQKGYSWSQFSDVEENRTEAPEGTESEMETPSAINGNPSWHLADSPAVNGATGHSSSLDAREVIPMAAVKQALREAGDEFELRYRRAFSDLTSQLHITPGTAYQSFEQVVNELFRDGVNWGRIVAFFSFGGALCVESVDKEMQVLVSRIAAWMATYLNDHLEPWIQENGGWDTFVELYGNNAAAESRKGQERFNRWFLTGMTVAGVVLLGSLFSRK
EBV gp42 inh: EBV gp42 inhibition. 0.42% of 220,000 active. inhibition, % (tested at 21.74 µM). AID 1085. Fluorescence polarization binding assay, mP read-out; in the data active means inhibition above about 50%
GLD-1 RNA inh: GLD-1-TGE RNA interaction inhibition (C. elegans); 0.44% of 320,000 active; inhibition, % at 5.96 µM; Q17339; purified GLD-1 + fluorescein TGE RNA, fluorescence polarization;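 active means percent inhibition above a per-plate cutoff, the plate mean of test compounds plus 3 SD, cut at about 30% in these data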;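 further: 0% = DMSO wells with GLD-1 and probe and 100% = wells lacking GLD-1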
MCL1-BIM inh: inhibitors of human MCL1 binding to BIM-BH3 peptide; GST-MCL1 / FITC-Bim-BH3 fluorescence polarization; 0.68% of 320,000 active; AID 2057; Q07820; inhibition, % at 10.9 µM;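 active means inhibition above the mean inhibition of all tested compounds plus 3 SD, set per campaign, cut at about 40% in these data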;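 further: 0% = DMSO wells and 100% = unlabeled Bim-BH3 peptide control; higher means more loss of mP so more displacement of Bim peptide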
Target sequence (Q07820 whole entry, looked up): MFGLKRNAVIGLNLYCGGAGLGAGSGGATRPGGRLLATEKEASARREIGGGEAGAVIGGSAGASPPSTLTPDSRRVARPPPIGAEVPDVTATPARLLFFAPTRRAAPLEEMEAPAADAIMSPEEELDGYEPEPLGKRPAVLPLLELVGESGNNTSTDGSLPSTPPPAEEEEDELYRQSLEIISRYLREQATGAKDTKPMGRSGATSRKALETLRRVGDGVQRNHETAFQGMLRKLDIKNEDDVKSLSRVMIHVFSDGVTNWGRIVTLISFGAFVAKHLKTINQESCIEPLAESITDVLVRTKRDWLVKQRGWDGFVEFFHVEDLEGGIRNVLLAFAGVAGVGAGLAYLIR
* = called active by the depositor.

Screening O=C1CCCC2=C1C(c1cccs1)Nc1ccc3ncccc3c12 (stereo unspecified) returned MEX-5 binding -1, BCLXL inh 5, EBV gp42 inh -11, GLD-1 RNA inh 4 and MCL1-BIM inh 13.
Screening O=C1C(Cl)=C(Nc2ccc3cn[nH]c3c2)C(=O)c2ccccc21 returned MEX-5 binding -5, BCLXL inh 33*, EBV gp42 inh -22, GLD-1 RNA inh 1 and MCL1-BIM inh 33.
`CCCN1C(=O)/C(=C\C=C2\N(CC)c3ccccc3C2(C)C)SC1=S` gave MEX-5 binding 1 and EBV gp42 inh active.
CCn1c(C)cc(/C=C2/NC(=O)N(c3ccccc3)C2=O)c1C was read as MEX-5 binding 0, BCLXL inh 31*, EBV gp42 inh -5, GLD-1 RNA inh 19 and MCL1-BIM inh 39.
Screening COc1cc2c3nnc(-c4ccccc4)c-3cn(Cc3ccc(F)cc3)c2cc1OC returned MEX-5 binding -34*, BCLXL inh -2, EBV gp42 inh 3, GLD-1 RNA inh -1 and MCL1-BIM inh 3.
C(=N\NC1=Nc2cccc3cccc1c23)/c1ccccc1 was read as MEX-5 binding -11, BCLXL inh -2, EBV gp42 inh 148*, GLD-1 RNA inh 32* and MCL1-BIM inh -20.
C[C@@]12C(=O)N(c3ccc(C(F)(F)F)cc3)C(=O)N1[C@@H]1c3ccccc3OC[C@@H]1[C@H]2c1ccccc1 was read as MEX-5 binding 0, BCLXL inh 2, GLD-1 RNA inh 0 and MCL1-BIM inh 4.
For C=Cc1c(C)c2cc3[nH]c(cc4nc(cc5nc(cc1[nH]2)C(C)=C5CCC(=O)O)C(CCC(=O)O)=C4C)c(C)c3C=C the results were MEX-5 binding -42*, BCLXL inh 29, GLD-1 RNA inh 19 and MCL1-BIM inh 83*.
COc1ccccc1Oc1ccc(NC(=O)c2ccc(Cl)cc2)cc1 was read as MEX-5 binding -1, BCLXL inh 2, EBV gp42 inh -5, GLD-1 RNA inh -12 and MCL1-BIM inh 1.
`COC(=O)CCC(=O)OC1(C)C(=O)C=C2C=C(C3CC3)N(Cc3ccc(OC)cc3)C=C2C1=O` (stereo unspecified) gave MEX-5 binding -16, BCLXL inh 37*, EBV gp42 inh 22, GLD-1 RNA inh 27 and MCL1-BIM inh 35.
`N#Cc1c(N)sc(=S)c2c1CCN(Cc1ccccc1)C2` gave BCLXL inh 144*, EBV gp42 inh 84*, GLD-1 RNA inh 28 and MCL1-BIM inh 174*.
For Cc1ccc(-c2csc(N3CCN(CCCn4c(-c5ccncc5)nc5ccccc54)CC3)n2)cc1 the results were MEX-5 binding 0, BCLXL inh -2, GLD-1 RNA inh -3 and MCL1-BIM inh 4.
For COc1ccc(-c2ccc(N)[n+](CCCC(=O)O)n2)cc1 the results were MEX-5 binding 0, BCLXL inh 3, GLD-1 RNA inh 2 and MCL1-BIM inh 9.
Screening O=C(Cc1cccc2ccccc12)NCC(=O)Nc1ccccc1F returned MEX-5 binding -1, BCLXL inh 1, GLD-1 RNA inh 1 and MCL1-BIM inh 2.
COc1ccc(NC(=O)CSc2nnc(-c3cccs3)n2C)cc1OC was read as MEX-5 binding 1, BCLXL inh 3, EBV gp42 inh -7, GLD-1 RNA inh 2 and MCL1-BIM inh -1.
`CC1=C/C(=C\c2ccc(Br)o2)C(=O)O1` gave MEX-5 binding -4, BCLXL inh 2, EBV gp42 inh 51*, GLD-1 RNA inh 3 and MCL1-BIM inh 7.
`Oc1cc2c(cc1O)[C@@H](c1ccccc1)CNCC2` gave EBV gp42 inh -18.
Screening N#Cc1ccsc1NC(=O)CSc1ncn[nH]1 returned MEX-5 binding -1, BCLXL inh 4, EBV gp42 inh -7, GLD-1 RNA inh -4 and MCL1-BIM inh 4.
Screening CCOc1cc(/C=C(\C#N)c2nc3ccccc3[nH]2)ccc1OC(C)C(=O)O (stereo unspecified) returned MEX-5 binding -30*, BCLXL inh 6, GLD-1 RNA inh -8 and MCL1-BIM inh 1.
Screening CC(C)c1c(C(=O)N/N=C/C=C/c2ccccc2)nnn1-c1nonc1N returned MEX-5 binding 1, BCLXL inh 4, GLD-1 RNA inh 1 and MCL1-BIM inh 4.
For COc1ccc(C(=O)Nc2cc(C(C)=O)c(C)oc2=O)cc1 the results were MEX-5 binding -2, BCLXL inh 3, EBV gp42 inh 10, GLD-1 RNA inh -8 and MCL1-BIM inh -2.
For O=C(c1ccco1)N1CCN(c2ncnc3c(-c4ccc(Cl)cc4)nsc23)CC1 the results were MEX-5 binding -29*, BCLXL inh 6, GLD-1 RNA inh 4 and MCL1-BIM inh 9.
For CSc1nc(=S)c2[nH]c(=S)[nH]c2[nH]1 the results were MEX-5 binding -99* and EBV gp42 inh 0.
`COc1ccc(CN(C)c2ccc(S(=O)(=O)N3CCN(C)CC3)cc2[N+](=O)[O-])cc1OC` gave BCLXL inh -5, GLD-1 RNA inh 8 and MCL1-BIM inh -8.
`COc1ccccc1NS(=O)(=O)c1cccc(C(=O)N/N=C2\CC(=O)CC(C)(C)C2)c1` gave MEX-5 binding -3, BCLXL inh 9, EBV gp42 inh 9, GLD-1 RNA inh 59* and MCL1-BIM inh 7.
`CCCCNC(=O)CC1Nc2ccccc2NC1=O` (stereo unspecified) gave MEX-5 binding -12, BCLXL inh 32*, EBV gp42 inh 7, GLD-1 RNA inh 30 and MCL1-BIM inh 28.
CCOc1ccc(-c2c(=O)n(O)c3ccccc3[n+]2[O-])cc1 was read as MEX-5 binding -4, BCLXL inh -2, GLD-1 RNA inh -6 and MCL1-BIM inh -6.
Screening CNCc1ccccc1Sc1cc(O)ccc1O returned BCLXL inh 32*, EBV gp42 inh -7, GLD-1 RNA inh 11 and MCL1-BIM inh 42*.
For Cc1n[nH]c(C)c1Sc1ccccc1N=Cc1cc(Cl)cc([N+](=O)[O-])c1O the results were MEX-5 binding -51*, BCLXL inh 5, EBV gp42 inh 6, GLD-1 RNA inh -1 and MCL1-BIM inh 4.
For CC(=O)CSc1nc2cc3c(cc2cc1C#N)OCCO3 the results were MEX-5 binding -13, BCLXL inh 34*, EBV gp42 inh 23, GLD-1 RNA inh -14 and MCL1-BIM inh 42*.
`COc1ccc(C(=O)c2c(N)sc3c2CCN(C)C3)cc1` gave MEX-5 binding -20, BCLXL inh 33*, GLD-1 RNA inh -2 and MCL1-BIM inh 32.
For O=C(Nc1ccccc1)[C@@H]1CC=C[C@@H]2CCN(Cc3ccc(Cl)c(Cl)c3)C(=O)[C@@H]21 the results were MEX-5 binding 2, BCLXL inh 3, GLD-1 RNA inh 4 and MCL1-BIM inh 8.
